Results as given in PubChem BioAssay (EPA / NIEHS).
Calls of active or inactive are those of the source. How the source made its calls: active means hit-call score of the fitted dose curve at least 0.9, where 1 is the maximum; inactive means score below 0.9.

Columns and labels:
Conditions in all cases: primary human HUVEC with PBMC; actives raise or lower the signal
[1] = read-out: Interleukin-1 alpha (IL1a), IL1A (gene 3552); test: BSK_LPS_IL1a: BioMAP Diversity Plus: LPS Assay for Interleukin-1 alpha (IL1a) Biomarker Activity (AID 2283080)
In short: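 Readout is IL-1a level by ELISA, 24 h post-dose, fitted as gain or loss relative to DMSO. System: LPS-activated human primary co-culture of vascular endothelium and peripheral blood mononuclear cells, with parallel SRB total-protein cytotoxicity.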

[2] = read-out: Monocyte Chemoattractant Protein-1 (MCP1), CCL2 (gene 6347); test: BSK_LPS_MCP1: BioMAP Diversity Plus: LPS Assay for Monocyte Chemoattractant Protein-1 (MCP1) Biomarker Activity (AID 2283081);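 on AC50: secreted MCP-1 protein quantified by ELISA in culture supernatant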
In short: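 Secreted MCP-1 read by ELISA at 24 h post-dosing in an LPS-activated co-culture of endothelial cells with peripheral blood mononuclear cells. Fits run in both directions, DMSO as baseline; parallel SRB staining tracks overt cytotoxicity.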

[3] = BSK_LPS_PGE2: BioMAP Diversity Plus: LPS Assay for Prostaglandin E2 (PGE2) Biomarker Activity (AID 2283082);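 on AC50: secreted prostaglandin E2 measured by ELISA in LPS-stimulated co-culture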
In short: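 HUVEC plus human PBMC co-culture stimulated with LPS; secreted PGE2 quantified by ELISA 24 h after chemical dosing. Activity fitted bidirectionally against DMSO baseline; parallel SRB staining (0.1% SRB after 10% TCA fixation, 560 nm) flags overt cytotoxicity.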

[4] = read-out: Macrophage colony-stimulating factor (MCSF), CSF1 (gene 1435); test: BSK_LPS_MCSF: BioMAP Diversity Plus: LPS Assay for Macrophage colony-stimulating factor (MCSF) Biomarker Activity (AID 2283083)
In short: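 Bidirectional fitting against DMSO was applied to M-CSF levels read by ELISA at 24 h post-dose. The system pairs human umbilical vein endothelium with peripheral blood mononuclear cells; parallel SRB staining tracked cytotoxicity.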

[5] = read-out: Tissue Factor, F3 (gene 2152); test: BSK_LPS_TissueFactor: BioMAP Diversity Plus: LPS Assay for Tissue Factor Biomarker Activity (AID 2283084)
In short: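 Compound was added to an endothelial cell/PBMC co-culture, and after 24 h tissue factor (CD142) was read by ELISA. Gain or loss of signal was fitted against a DMSO baseline, and parallel SRB staining (560 nm) tracked overt cytotoxicity.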

[6] = read-out: Tumor necrosis factor (Homo sapiens) (UniProt P01375); test: BSK_LPS_TNFa: BioMAP Diversity Plus: LPS Assay for Tumour Necrosis Factor alpha (TNFa) Biomarker Activity (AID 2283085);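 on AC50: TNFa protein level quantified by ELISA in the co-culture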
In short: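 Human umbilical vein endothelial cells co-cultured with PBMC and stimulated with LPS. TNFa was measured by ELISA 24 h after chemical dosing, fitted bidirectionally relative to DMSO.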

[7] = read-out: Vascular cell adhesion molecule 1 (VCAM1), VCAM1 (gene 7412); test: BSK_LPS_VCAM1: BioMAP Diversity Plus: LPS Assay for Vascular cell adhesion molecule 1 (VCAM1) Biomarker Activity (AID 2283086)
In short: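 Human umbilical vein endothelial cells co-cultured with PBMC and stimulated with LPS; VCAM-1 measured by ELISA 24 h after dosing. Bidirectional curve fitting against DMSO baseline; cytotoxicity tracked in parallel by SRB total-protein staining.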

[8] = read-out: CD38, CD38 (gene 952); test: BSK_SAg_CD38: BioMAP Diversity Plus: SAg Assay for CD38 Biomarker Activity (AID 2283087)
In short: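 Human HUVEC plus PBMC co-culture stimulated with superantigen; CD38 measured by ELISA 24 h after chemical dosing. Fluorescence read-out, bidirectional fit against DMSO; cytotoxicity tracked in parallel by SRB and Alamar Blue.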

[9] = read-out: CD40, CD40 (gene 958); test: BSK_SAg_CD40: BioMAP Diversity Plus: SAg Assay for CD40 Biomarker Activity (AID 2283088)
In short: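 CD40 is measured by fluorescence ELISA in an endothelial/PBMC primary human co-culture at 24 h post-dose. Fitting is bidirectional, DMSO baseline. Parallel SRB staining (560 nm) flags cytotoxicity.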

[10] = read-out: CD69, CD69 (gene 969); test: BSK_SAg_CD69: BioMAP Diversity Plus: SAg Assay for CD69 Biomarker Activity (AID 2283089);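 on AC50: cell surface CD69 protein quantified by ELISA with fluorescence detection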
In short: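 ELISA, fluorescence read-out: CD69 on human umbilical vein endothelial cell + PBMC co-culture, 24 h post-dosing. Gain or loss of signal fitted bidirectionally against DMSO baseline.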

Measured: AC50

Chain of Tumor necrosis factor (Homo sapiens) (P01375 whole entry, looked up): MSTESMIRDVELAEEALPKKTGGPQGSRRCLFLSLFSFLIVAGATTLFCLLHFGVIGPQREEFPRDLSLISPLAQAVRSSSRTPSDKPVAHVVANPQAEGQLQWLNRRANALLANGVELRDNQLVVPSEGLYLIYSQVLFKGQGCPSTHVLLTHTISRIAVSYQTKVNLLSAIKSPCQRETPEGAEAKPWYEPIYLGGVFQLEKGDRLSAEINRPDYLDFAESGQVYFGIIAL

O=S(=O)(O)C(F)(F)C(F)(F)C(F)(F)C(F)(F)C(F)(F)C(F)(F)F
inactive: all assays above

C[C@]12CCC(=O)C=C1CC[C@@H]1[C@@H]2CC[C@@]2(C)[C@H]1CC[C@]2(C)O
inactive: all assays above

CN(C)CCO
inactive: all assays above

CCC(C)(CC)c1cc(NC(=O)c2c(OC)cccc2OC)on1
inactive: all assays above

Clc1ccc(C(c2ccccc2Cl)C(Cl)(Cl)Cl)cc1 (stereo not given)
active: [1] 20.8 µM | [2] 21.6 µM | [3] 4.54 µM | [4] 18.3 µM | [5] 23.4 µM | [6] 23.8 µM | [7] 19.2 µM | [8] 20.1 µM | [9] 14.1 µM | [10] 23.2 µM

CN(C)c1nc(=O)n(C2CCCCC2)c(=O)n1C
inactive: all assays above

CCOCCOC(C)=O
inactive: all assays above

c1ccc(-c2ccccc2)cc1
inactive: all assays above

Nn1cnnc1
inactive: all assays above

CCCCCCCCCc1ccc(O)cc1
active: [1] 22 µM | [2] 32.2 µM | [3] 7.76 µM | [4] 23.6 µM | [5] 31.3 µM | [6] 36.5 µM | [7] 22 µM | [8] 15.9 µM | [9] 20.3 µM | [10] 22.7 µM

CC(C)C(=O)OCC(C)(C)C(OC(=O)C(C)C)C(C)C (stereo not given)
inactive: all assays above

O=NN(c1ccccc1)c1ccccc1
active: [3] 2.14 µM | [6] 3.97 µM
inactive: all other assays above

Oc1ccc(C(c2ccc(O)cc2)(C(F)(F)F)C(F)(F)F)cc1
active: [1] 20.2 µM | [2] 27.5 µM | [3] 19.6 µM | [4] 20.1 µM | [5] 37.9 µM | [6] 21.5 µM | [7] 23.9 µM | [8] 20.6 µM | [9] 18.3 µM | [10] 26.6 µM

CC#Cc1cc(C)nc(Nc2ccccc2)n1
active: [3] 8.96 µM
inactive: all other assays above

ClC1=C(Cl)[C@]2(Cl)[C@@H]3[C@@H](Cl)[C@H]4O[C@H]4[C@@H]3C1(Cl)C2(Cl)Cl
active: [6] 2.42 µM | [8] 8.15 µM | [9] 11.6 µM
inactive: all other assays above

CCCCCCCCOC(=O)c1ccccc1C(=O)OCCCCCCCC
active: [7] 7.64 µM | [8] 11.2 µM
inactive: all other assays above

CCOC(=O)C(O)(c1ccc(Cl)cc1)c1ccc(Cl)cc1
inactive: [3]
active: [1] 30.3 µM | [2] 39.1 µM | [4] 28.2 µM | [5] 34 µM | [6] 39.3 µM | [7] 34 µM | [8] 29.4 µM | [9] 30.4 µM | [10] 36 µM
